# This excerpt belongs to a sample that is enriched for the strongest signals.
# B1: PX9961KLbvu-535-38-535 (Bacteroides vulgatus) (protein)
# chain: DKAYTDAESYTKGLHKIYSVWALSGQDGSSSSDISGLDAGNTALLRCWWTLQEQPTDEMKNAWNDAWCTEVNYMTWTTNKVEPIEGVYQRCMYIVALVNEFLKNIPNAPESIDKESYIAQARFNRAFAYYVLMDMFALPPFITEKNYSIEPAPLSREDLFNWIEAELNEIKPNLPSPRSEYGVADQAVASALLARMYLNAEIYTGKARYTECINACNEVIKAGYQLADNYADLFKADNGENPDTKKEIIYPIIFDGDKTQSWGMAAIIIGARGAEDKDVLLAHSGVDQGWAGFRATSNLVHLFDFQNDEEPKASEIQDKRGIFYDKGRSIDITSSVSGTFETEGWSVFKFSNLNSNGQPGKNTLWVDTDFPMFRLGDIYLMYAEAVARGGEGSKASAVEYINALRKRAYGDDKHNISENWLEENNFRNLLDERGRELYWEGIRRTDLVRFDLLTSGSYTWDFKGGINTGVGVNKRYNVYPIPVTDLTVNGNLQQNEGY
# Assays:
# Experiment in all cases: glycan array binding signal (z-score within array); higher = stronger binding
# Settings in all cases: glycan notation: IUPAC condensed, linker removed
# [1] = molecular target: Fuc(a1-2)Gal(b1-3)GalNAc(a1-3)[Fuc(a1-2)]Gal(b1-4)GlcNAc
# Method in brief: (§1)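 From the Consortium for Functional Glycomics database, 3228 arrays were curated, keeping only those whose protein sequence was available. Binding is given as a within-array Z-score averaged across arrays sharing a protein sequence and across linkers. Negative Z-scores can be read as non-binding.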
# [2] = molecular target: Fuc(a1-2)Gal(b1-3)[Fuc(a1-4)]GlcNAc
# Method in brief: as §1
# Fuc(a1-2)Gal(b1-4)Glc = molecular target: Fuc(a1-2)Gal(b1-4)Glc
# Method in brief: as §1
# [3] = molecular target: Fuc(a1-2)Gal(b1-4)GlcNAc(b1-2)[Fuc(a1-2)Gal(b1-4)GlcNAc(b1-4)]Man(a1-3)[Fuc(a1-2)Gal(b1-4)GlcNAc(b1-2)Man(a1-6)]Man(b1-4)GlcNAc(b1-4)GlcNAc
# Method in brief: as §1
# Fuc(a1-2)[Gal(a1-3)]Gal = molecular target: Fuc(a1-2)[Gal(a1-3)]Gal
# Method in brief: as §1
# [4] = molecular target: Fuc(a1-2)[Gal(a1-3)]Gal(b1-3)GlcNAc(b1-2)Man(a1-3)[Fuc(a1-2)[Gal(a1-3)]Gal(b1-3)GlcNAc(b1-2)Man(a1-6)]Man(b1-4)GlcNAc(b1-4)GlcNAc
# Method in brief: as §1
# [5] = molecular target: Fuc(a1-2)[GalNAc(a1-3)]Gal(b1-4)[Fuc(a1-3)]GlcNAc(b1-3)GalNAc
# Method in brief: as §1
# [6] = molecular target: Fuc(a1-2)[GalNAc(a1-4)]Gal(b1-4)GlcNAc
# Method in brief: as §1
# [7] = molecular target: Fuc(a1-3)[Gal(b1-4)]GlcNAc(b1-2)Man(a1-3)[Fuc(a1-3)[Gal(b1-4)]GlcNAc(b1-2)Man(a1-6)]Man(b1-4)GlcNAc(b1-4)[Fuc(a1-6)]GlcNAc
# Method in brief: as §1
# [8] = molecular target: Fuc(a1-3)[Gal3S(b1-4)]GlcNAc6S
# Method in brief: as §1
# Gal(a1-2)Gal = molecular target: Gal(a1-2)Gal
# Method in brief: as §1
# Gal(a1-3)Gal(b1-4)Glc = molecular target: Gal(a1-3)Gal(b1-4)Glc
# Method in brief: as §1
# [9] = molecular target: Gal(a1-3)Gal(b1-4)GlcNAc(b1-2)Man
# Method in brief: as §1
# [10] = molecular target: Gal(a1-3)Gal(b1-4)GlcNAc(b1-2)Man(a1-3)[Gal(a1-3)Gal(b1-4)GlcNAc(b1-2)Man(a1-6)]Man(b1-4)GlcNAc(b1-4)GlcNAc
# Method in brief: as §1
# [11] = molecular target: Gal(a1-3)[Gal(a1-4)]Gal(b1-4)GlcNAc
# Method in brief: as §1
# [12] = molecular target: Gal(a1-4)Gal(b1-4)GlcNAc(b1-2)Man(a1-3)[Gal(a1-4)Gal(b1-4)GlcNAc(b1-2)Man(a1-6)]Man(b1-4)GlcNAc(b1-4)GlcNAc
# Method in brief: as §1
# [13] = molecular target: Gal(b1-3)GalNAc(a1-3)[Fuc(a1-2)]Gal(b1-4)GlcNAc
# Method in brief: as §1
# [14] = molecular target: Gal(b1-3)GlcNAc(b1-3)Gal(b1-3)GlcNAc
# Method in brief: as §1
# [15] = molecular target: Gal(b1-3)GlcNAc(b1-3)Gal(b1-4)GlcNAc(b1-6)[Gal(b1-3)GlcNAc(b1-3)]Gal(b1-4)Glc
# Method in brief: as §1
# [16] = molecular target: Gal(b1-3)GlcNAc(b1-6)Gal(b1-4)GlcNAc
# Method in brief: as §1
# [17] = molecular target: Gal(b1-3)[Fuc(a1-4)]GlcNAc
# Method in brief: as §1
# [18] = molecular target: Gal(b1-4)GalNAc(a1-3)[Fuc(a1-2)]Gal(b1-4)GlcNAc
# Method in brief: as §1
# [19] = molecular target: Gal(b1-4)GlcNAc(b1-2)Man(a1-3)Man(b1-4)GlcNAc(b1-4)GlcNAc
# Method in brief: as §1
# [20] = molecular target: Gal(b1-4)GlcNAc(b1-2)Man(a1-3)[GlcNAc(b1-4)][Gal(b1-4)GlcNAc(b1-2)Man(a1-6)]Man(b1-4)GlcNAc(b1-4)GlcNAc
# Method in brief: as §1
# [21] = molecular target: Gal(b1-4)GlcNAc(b1-3)Gal(b1-4)GlcNAc(b1-3)Gal(b1-4)GlcNAc(b1-3)Gal(b1-4)GlcNAc(b1-2)Man(a1-3)[Gal(b1-4)GlcNAc(b1-3)Gal(b1-4)GlcNAc(b1-3)Gal(b1-4)GlcNAc(b1-3)Gal(b1-4)GlcNAc(b1-2)Man(a1-6)]Man(b1-4)GlcNAc(b1-4)GlcNAc
# Method in brief: as §1
# [22] = molecular target: Gal(b1-4)GlcNAc(b1-3)[Fuc(a1-3)GlcNAc(b1-6)]Gal(b1-4)Glc
# Method in brief: as §1
binder,measurement,setting,value
B1,glycan array binding signal (z-score),[1],-0.462
same,glycan array binding signal (z-score),[2],-0.042
same,glycan array binding signal (z-score),Fuc(a1-2)Gal(b1-4)Glc,-0.031
same,glycan array binding signal (z-score),[3],2.87
same,glycan array binding signal (z-score),Fuc(a1-2)[Gal(a1-3)]Gal,1.72
same,glycan array binding signal (z-score),[4],0.16
same,glycan array binding signal (z-score),[5],-0.162
same,glycan array binding signal (z-score),[6],-0.165
same,glycan array binding signal (z-score),[7],-0.392
same,glycan array binding signal (z-score),[8],-0.054
same,glycan array binding signal (z-score),Gal(a1-2)Gal,-0.938
same,glycan array binding signal (z-score),Gal(a1-3)Gal(b1-4)Glc,-0.366
same,glycan array binding signal (z-score),[9],-0.783
same,glycan array binding signal (z-score),[10],-0.391
same,glycan array binding signal (z-score),[11],2.6
same,glycan array binding signal (z-score),[12],2.35
same,glycan array binding signal (z-score),[13],-0.06
same,glycan array binding signal (z-score),[14],-0.549
same,glycan array binding signal (z-score),[15],-0.446
same,glycan array binding signal (z-score),[16],-0.398
same,glycan array binding signal (z-score),[17],-0.123
same,glycan array binding signal (z-score),[18],-0.291
same,glycan array binding signal (z-score),[19],0.158
same,glycan array binding signal (z-score),[20],-0.249
same,glycan array binding signal (z-score),[21],1.57
same,glycan array binding signal (z-score),[22],-0.046

# From the supplement of paper PMC8728848
